Among the data in PubChem BioAssay (NCATS) are Potency, viability (% of control) and viability, % of control values, retold here.

The nature of assay [1]: Viability qHTS for spleen associated tyrosine kinase inhibitor (SYKi) naive MV4-11 cells (AID 1963823). Note: nearly all actives have a fitted effect of over 40% in size. The essentials:
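SYK inhibitor-naive MV4-11 cells, 500 per well, exposed to compounds for 72 hr at 37 C, 5% CO2. Viability read as CellTiter-Glo luminescence after 10 min at room temperature.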

Assay [2] can be described thus: Viability qHTS for spleen associated tyrosine kinase inhibitor (SYKi) drug resistant MV4-11 cells (AID 1963824). Note: nearly all actives have a fitted effect of over 35% in size. The essentials: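 SYK-inhibitor-resistant MV4-11 AML cells were seeded at 500 per well onto compound and cultured 72 hours (37 °C, 5% CO2). CellTiter-Glo was then added, and after 10 min at room temperature, luminescence gave viability.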

SMILES strings stand for the structures. Records with an inconclusive call do not appear. Entries that show only a call come without a potency. Values without a mark were called inactive. The source made the active and inactive calls. Calls come from the whole dose curve; as a rule, active = well fitted cell-killing curve with a large enough effect; inconclusive = small, poorly fitted or top-dose-only effect, or effect the other way; inactive = no such curve, though single readings can be large or run the other way.
Potency is the fitted concentration of half-maximal effect.

As to `CC/C(C)=C/C(=O)OC1C(OC2(C)CCC3C(C4C(C)CCC42)C3(C)C)OC(C)C(O)C1O` (stereo not given), the Potency in assay [1] was 8.93 µM (active).

As for `Cc1cc(-c2nc(-c3ccc(OC(F)(F)F)cc3)no2)nn1Cc1ccnc(N2CCN(C3CC3)CC2)c1`, in assay [1], the Potency result was “inactive”. Consider `COC(=O)[C@H](OC(C)=O)[C@H]1C(C)(C)C(=O)[C@H]2CC3=C4CC(=O)O[C@@H](c5ccoc5)[C@]4(C)CCC3[C@@]1(C)C2=O` (stereo not given in full), for which the Potency entry in assay [1] is “inactive”. Still for that read-out and setting: for `CC(CC12CCCN1C(=O)C1CCCN1C2=O)OC(N)=O` (stereo not given) the value was “inactive”; for `O=C(Nc1cnc(Cl)nc1)c1ccc(F)c(F)c1`, “inactive”; for `COc1ccc(-c2ccccc2)cc1NS(=O)(=O)c1cc(Cl)cc(Cl)c1O`, “inactive”. The same measure, in the same setting: for `c1nc(NCC2CCOC2)c2cc(-c3ccc4c(c3)OCO4)ccc2n1` (stereo not given) the value was 20.6 µM (active). On to `CC1CCCCN1CCCOC(=O)c1ccc(OC2CCCCC2)cc1` (stereo not given), for which the Potency in assay [1] is 8.41 µM (active).

With `COc1cc2nc(N3CCN(C(=O)COc4c(OC)cccc4C(C)C)CC3)nc(N)c2cc1OC`, in assay [1], the Potency is 20.6 µM (active). The same measure, in the same setting: for `CC(=O)/C=C/C1(O)C(C)=CC(=O)CC1(C)C` (stereo not given) the value was “inactive”; for `C[N+]1(C)[C@@H]2CC[C@H]1CC(OC(=O)C(O)c1ccccc1)C2` (stereo not given in full), “inactive”; for `C=CCc1ccc(O[C@@H]2O[C@H](CO[C@@H]3O[C@H](CO)[C@@H](O)[C@H](O)[C@H]3O)[C@@H](O)[C@H](O)[C@H]2O)c(O)c1`, “inactive”. Still for that read-out and setting: the same measure for `CC1C2=CC(=O)OC2(O)CC2C1C(O)CC1C(C)(CO)CCCC21C` (stereo not given): “inactive”; for `Clc1ccccc1CNCC1CCC(CNCc2ccccc2Cl)CC1` (stereo not given): 11.6 µM (active). Consider `CC1=C2C3OC(=O)C(C)C3(O)CCC2(C)CCC1=O` (stereo not given), for which the Potency result in assay [1] was “inactive”. Same read-out and setting: for `C=CC1C(OC2OC(CO)C(O)C(O)C2O)OC=C(C(=O)OC)C1CC1CC(=O)CC(CCc2ccc(O)cc2)O1` (stereo not given) the value was “inactive”; for `CC1(C)C(=O)N2c3ccccc3C(O)(CC(C(=O)O)n3cnc4ccccc4c3=O)C2N1O` (stereo not given), “inactive”.

On to `O=C(OC[C@H]1O[C@H](O[C@]2(CO)O[C@H](CO)[C@@H](O)[C@@H]2O)[C@H](O)[C@@H](O)[C@@H]1O)c1ccc(O)cc1`, for which the Potency result in assay [1] was “inactive”. Same read-out and setting: for `COC1=CC(=O)C[C@@H](C)[C@@]12Oc1c(Cl)c(OC)cc(OC)c1C2=O` the value was “inactive”; for `CC(C)=CCc1ccc(Oc2c(O)cc(C)cc2CO)c(C(=O)O)c1O`, “inactive”.

As for `C=C(C)C(=O)O[C@H]1C[C@@](C)(O)C2(O)CCC(C)(/C=C3/OC(=O)C(COC)=C31)O2` (stereo not given in full), the Potency in assay [1] is 0.718 µM (active).

Turning to `C[C@]12CCC[C@](C)(C(=O)O)C1[C@@H](O)[C@@H](O)C13CC(CCC12)C(CO)(O[C@@H]1O[C@H](CO)[C@@H](O)[C@H](O)[C@H]1O)C3` (stereo not given in full), in assay [1], the Potency result is “inactive”. Same read-out and setting: the same measure for `C=C[C@@]1(C)CCC2C(=CCC3[C@]2(C)CCC[C@@]3(C)C(=O)O)C1` (stereo not given in full): “inactive”. The same measure, in the same setting: for `CC(C)C1NC(=O)C(CC2(O)c3ccccc3N3C(=O)C(Cc4ccccc4)NC32)NC1=O` (stereo not given) the value was “inactive”; for `CC(O)CCc1ccc(O[C@@H]2O[C@H](CO)[C@@H](O)[C@H](O)[C@H]2O)cc1` (stereo not given in full), “inactive”. Consider `C=CC1(C)C=C2C(=O)OC(=O)C3=C(CCCC3(C)C)C2(O)CC1` (stereo not given), for which the Potency result in assay [1] is “inactive”. Still for that read-out and setting: the same measure for `Cc1ccc(NC(=O)N2CCN(c3nc(N)nc4sc(-c5cccnc5)nc34)CC2)cc1`: 0.013 µM (active); for `CC(NC(=O)Cc1cc(F)cc(F)c1)C(=O)NC1C(=O)N(C)c2ccccc2-c2ccccc21` (stereo not given): 5.17 µM (active); for `C[C@]1(O)CC[C@@H]2C(C(=O)O)=CO[C@@H](O[C@@H]3O[C@H](COC(=O)c4ccc(O)cc4)[C@@H](O)[C@H](O)[C@H]3O)[C@@H]21`: “inactive”. On the same count and under the same terms, for `O=C(O)CCc1ccc(NCc2cccc3c2CCCN3CCOc2ccccc2)cc1F` the value was “inactive”; for `CC(C)C(N)C(=O)OCCOCn1cnc2c(=O)[nH]c(N)nc21` (stereo not given), “inactive”; for `CC(=O)O[C@H]1C[C@@](O)(C(C)C)C2[C@@H](OC(=O)c3ccc(O)cc3)C[C@@]3(C)O[C@H]3C[C@]21C` (stereo not given in full), “inactive”. On the same count and under the same terms, for `COc1ccc2c(c1)C[C@H](C(=O)Nc1ccc(-c3cn[nH]c3)cc1OCCN(C)C)CO2` the value was 0.651 µM (active); for `CC(=O)OC1C(O)CC2(C)C(CCC3(C)C2CC=C2C4C5(CCC(CO[C@@H]6O[C@H](CO)[C@@H](O)[C@H](O)[C@H]6O)(OC5=O)C4(C)O)C(O)CC23C)C1(C)C` (stereo not given in full), “inactive”; for `C=C/C=C/[C@@H]1OC[C@H](/C=C/C=C/C)[C@H]1O`, “inactive”. Turning to `C[C@@H]1O[C@@H](OC(=O)Cc2ccccc2)[C@H](O)[C@H](O)[C@H]1O`, the Potency result in assay [1] is “inactive”.

As to `C=C1/C(=C/C=C2\CCC[C@@]3(C)C2CCC3[C@H](C)/C=C/[C@@H](O)C2CC2)C[C@@H](O)C[C@@H]1O` (stereo not given in full), the Potency result in assay [1] is “inactive”. On the same count and under the same terms, for `CCCCCOC(=O)Nc1nc(=O)n(C2O[C@H](C)[C@@H](O)[C@H]2O)cc1F` (stereo not given in full) the value was “inactive”; for `CN1C2CCC1CC(OC(=O)[C@H](CO)c1ccccc1)C2` (stereo not given in full), 0.651 µM (active). In the case of `CC(C)C[C@H](CC(=O)NO)C(=O)N[C@@H](Cc1ccc2ccccc2c1)C(=O)N[C@@H](C)C(=O)NCCN`, the Potency entry in assay [1] is “inactive”. Same read-out and setting: for `C[C@@]1(F)[C@H](O)[C@@H](CO)O[C@H]1n1ccc(N)nc1=O` the value was “inactive”; for `C=Cc1cc(O)cc2nc(-c3ccc(O)c(F)c3)oc12`, 23.5 µM (active). Still for that read-out and setting: for `CC(=O)O[C@H]1[C@@]2(O)C[C@H](C)[C@H](OC(=O)c3ccccc3)[C@@H]2[C@@H](OC(=O)CO)[C@]2(OC(C)=O)C[C@H]3C(=O)C(C)(C)C[C@@H]3[C@@]1(C)[C@H]2OC(C)=O` the value was “inactive”; for `CC/C=C/C(O)C(O)C1=C(C)C(=O)C2(O1)C(=O)NC(OC)(C(=O)c1ccccc1)C2O` (stereo not given), “inactive”. On the same count and under the same terms, the same measure for `COC(=O)C[C@H]1[C@]2(C)C3=C(C)[C@H](c4ccoc4)C[C@H]3O[C@@H]2[C@H](O)C2[C@](C)(C(=O)OC)C=CC(=O)[C@@]21C` (stereo not given in full): “inactive”; for `COc1ccc(C(O[C@@H]2O[C@H](CO)[C@@H](O)[C@H](O)[C@H]2O)C(CO)Oc2ccc(/C=C/CO)cc2OC)cc1O` (stereo not given in full): “inactive”; for `O=C(O)COCCN1CCN([C@H](c2ccccc2)c2ccc(Cl)cc2)CC1`: “inactive”. As to `Cc1ccc2nc(NC(=O)CSc3nc4c(c(=O)n3-c3ccc(F)cc3)SCC4)sc2c1`, in assay [1], the Potency entry is “inactive”. On the same count and under the same terms, the same measure for `CCOc1ccc(-c2ccc(Cn3c(CC(C)(C)C(=O)O)c(SC(C)(C)C)c4cc(OCc5ccc(C)cn5)ccc43)cc2)cn1`: “inactive”; for `COc1ccc(/C=C/C(=O)O[C@H]2[C@@H]3C=CO[C@@H](O[C@@H]4O[C@H](CO)[C@@H](O)[C@H](O)[C@H]4O)[C@@H]3[C@@]3(CO)O[C@@H]23)cc1O`: “inactive”; for `CC1(C)C[C@H](O)C[C@@]2(C)OC(=O)C=C12`: “inactive”. As for `C=CC(=O)N1CCCN(c2cc(NCCC(=O)O)nc(-c3ccccn3)n2)CC1`, the Potency result in assay [1] is “inactive”. Still for that read-out and setting: for `CC1(C)CC(=O)N(CCCCN2CCN(c3ncccn3)CC2)C(=O)C1` the value was “inactive”; for `O=C(O[C@@H]1O[C@H](CO)[C@@H](O)[C@H](O)[C@H]1O)c1ccccc1`, “inactive”. With `COc1ccc(C(=O)CC(=O)O)c2c1C=CC(C)(C)O2`, the Potency entry in assay [1] and in assay [2] was “inactive” each time.

With `COc1cc(C(C)=O)c(OC)c2c1OC(C)(C)C=C2`, in assay [1], the Potency result was “inactive”.

As to `C=C1C(O)C(O)C2(CC3C(C)=CCC4C(C)(C(=O)O)CCCC34C)OC2C1O` (stereo not given), the Potency result in assay [1] was “inactive”. In the case of `COc1ccc2c(c1)C=C1Cn3c-2c(C2CCCCC2)c2ccc(cc23)C(=O)NS(=O)(=O)N(C)CCOCCN(C)C1=O`, the values for the Potency in assay [1] and in assay [2] were 16.4 µM (active) and 18.4 µM (active), respectively. As for `O=S(=O)(O)c1ccc(Nc2ncnc3c2ncn3[C@@H]2O[C@H](CO)[C@@H](O)[C@H]2O)cc1`, the Potency entry in assay [1] is “inactive”. Same read-out and setting: for `O=S(=O)(c1ccccc1)c1cnc2c(N3CCNCC3)cccc2c1` the value was “inactive”. For `C[C@@H]1O[C@@H](O[C@H]2[C@H](O)[C@@H](O)[C@H](OC[C@H]3O[C@@H](OC(=O)[C@]45CCC(C)(C)C[C@H]4C4=CCC6[C@@]7(C)C[C@H](O)[C@H](O[C@@H]8O[C@H](CO)[C@@H](O)[C@H](O)[C@H]8O)[C@@](C)(C(=O)O)C7CC[C@@]6(C)[C@]4(C)CC5)[C@H](O[C@@H]4O[C@H](CO)[C@@H](O)[C@H](O)[C@H]4O)[C@@H](O)[C@@H]3O)O[C@@H]2CO)[C@H](O)[C@H](O)[C@H]1O` (stereo not given in full), in assay [1], the viability (% of control) is 103% [at 9.25 µM]. Moreover, the viability, % of control in assay [2] is 87% [at 9.25 µM]. Turning to `COc1cc(C(C)=O)ccc1O[C@@H]1O[C@H](CO[C@@H]2O[C@@H](C)[C@H](O)[C@@H](O)[C@H]2O)[C@@H](O)[C@H](O)[C@H]1O`, the Potency entry in assay [1] and in assay [2] was “inactive” in each case. Take `CC(C)C1CCC(CO)=CC1/C=C(\CO)C(=O)OCC1(O)CCC(C(C)C)C2C=C(C(=O)O)COC(=O)C21` (stereo not given): the Potency entry in assay [1] was “inactive”.

Take `CC1(C)CCCC2(C)C1C(OC(=O)/C=C/C=C/C=O)C=C1COC(=O)C12O` (stereo not given): the Potency in assay [1] was 5.02 µM (active). As to `CC1(CO)CC2C(O)C3=C(CC(C)(O)C2C1)C(=O)OC3` (stereo not given), the Potency entry in assay [1] and in assay [2] was “inactive” in each case. In the case of `CSc1ccc(C(=O)N[C@@H]2CCCC[C@@H]2NC(=O)CNC(=O)c2cc(C(F)(F)F)ccc2NC(=O)NC(C)C)cc1`, the Potency entry in assay [1] is “inactive”. Same read-out and setting: for `CC(O)/C=C/C1OC(=O)CC1Nc1ccc(C(=O)O)cc1` (stereo not given) the value was “inactive”; for `CC(=O)OCCC(C)CCC1C(C)(O)CCC2C(C)(C)CCCC21C` (stereo not given), “inactive”. `COc1cc(CO)cc(OC)c1O[C@@H]1O[C@H](CO)[C@@H](O)[C@H](O)[C@H]1O`: the Potency result in assay [1] and in assay [2] was “inactive” each time. Turning to `CC1(C)CC2C(O)c3cocc3CC(C)(O)C2C1` (stereo not given), in assay [1], the Potency entry is “inactive”. As for `OC[C@H]1O[C@@H](OC(CCCCc2ccc(O)cc2)CCc2ccc(O)cc2)[C@H](O)[C@@H](O)[C@@H]1O` (stereo not given in full), the Potency entry in assay [1] and in assay [2] was “inactive” each time. Take `CC1(C)CC[C@]23CO[C@@]4(CCC5[C@@]6(C)CC[C@H](O[C@@H]7OC[C@H](O[C@@H]8O[C@H](CO)[C@@H](O)[C@H](O)[C@H]8O[C@@H]8OC[C@@H](O)[C@H](O)[C@H]8O)[C@H](O)[C@H]7O[C@@H]7O[C@H](CO)[C@@H](O)[C@H](O)[C@H]7O)[C@@](C)(CO)C6CC[C@@]5(C)[C@]4(C)C[C@H]2O)[C@@H]3C1` (stereo not given in full): the Potency in assay [1] was 2.19 µM (active); in assay [2], 3.9 µM (active).
